# Laboratory results published in PubChem BioAssay AID504652 (National Center for Advancing Translational Sciences (NCATS), 2011).
# The campaign covered roughly 360,000 compounds. About 11,000 (3.1%) were called active. The sample holds actives, similar compounds and a random draw of the others, so the mix is not that of the screen. A number with no mark means an inactive call. No stated cut-off is given here; in the data, active means activity change below about -30%; inactive means the rest.
# Biological target: D(1A) dopamine receptor (Homo sapiens) (UniProt P21728)
# Experiment: Antagonist of Human D 1 Dopamine Receptor: qHTS
# Conditions: HEK293 TREx D1 cells, calcium flux, dopamine EC80; at 10 µM; stronger effect = lower value
# Outline: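 Allosteric or orthosteric antagonism assessed as attenuation of the calcium response to EC80 dopamine, added 180 s after compound, in induced HEK293 Trex D1 cells loaded with no-wash calcium dye.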
# On the % scale 0 is the no-effect control and ±100 the full control effect.
# D(1A) dopamine receptor (Homo sapiens), sequence (P21728 whole entry, looked up): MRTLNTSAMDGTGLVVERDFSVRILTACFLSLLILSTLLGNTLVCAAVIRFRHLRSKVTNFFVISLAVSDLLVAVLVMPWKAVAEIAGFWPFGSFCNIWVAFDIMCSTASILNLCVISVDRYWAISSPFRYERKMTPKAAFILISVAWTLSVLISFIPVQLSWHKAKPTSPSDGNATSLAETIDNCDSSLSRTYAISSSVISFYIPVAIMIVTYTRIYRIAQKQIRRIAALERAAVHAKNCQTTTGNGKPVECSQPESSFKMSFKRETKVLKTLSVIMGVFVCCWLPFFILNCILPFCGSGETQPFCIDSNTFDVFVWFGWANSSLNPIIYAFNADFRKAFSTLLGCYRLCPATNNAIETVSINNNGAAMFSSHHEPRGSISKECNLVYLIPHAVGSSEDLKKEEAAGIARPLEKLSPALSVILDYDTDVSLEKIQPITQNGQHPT
row,SMILES,"activity change, negative = inhibition"
1,Cc1ccc(CCNC(=O)C2CCN(c3nnc(-n4cccc4CNc4ccc(C)cc4)s3)CC2)cc1,-30% (active)
2,O=C(Nc1ccc(Br)cc1)c1cc2nc(-c3ccccc3)cc(-c3ccccc3)n2n1,-10.1%
3,COc1cccc(CNC(=O)C2CCC(CNS(=O)(=O)c3cccs3)CC2)c1 (centres undefined),-1.65%
4,Cc1oc2ncnc(N3CCCCC3)c2c1C(=O)N1CCN(c2cccc(Cl)c2)CC1,-0.886%
5,COc1ccc(CNC(=O)c2cc3c(=O)[nH]c4ccccc4c3s2)cc1,-33.6% (active)
6,Cn1cccc1/C=C1\SC(=S)N(NC(=O)c2ccc(Cl)cc2)C1=O,-34% (active)
7,CCOC(=O)c1scc(-c2ccccc2)c1S(=O)(=O)Nc1ccccc1F,-3.82%
8,CCc1nc2ccc(C(=O)N3CCN(c4cc(Cl)ccc4C)CC3)cc2nc1CC,4.25%
9,O=C(OCCN=C1NS(=O)(=O)c2ccccc21)c1cccc([N+](=O)[O-])c1,-6.81%
10,Cc1nc2c(-c3ccccc3)c(C)nn2c(C)c1CCC(=O)NCCc1ccccc1,-7.07%
11,CCOc1ccc(NC(=O)c2ncoc2-c2ccco2)cc1,0.181%
12,CNc1ccc(-c2nc(-c3ccco3)no2)cc1[N+](=O)[O-],-31.8% (active)
13,OCc1cnc(SCc2ccc(F)cc2)n1Cc1ccc(F)cc1,-1.85%
14,CCCNc1ncnc2c1c(-c1ccccc1)cn2-c1ccc(OCC)cc1,36.7%
15,Cc1cccc(N2CCN(c3ccc(C(N)=O)cc3[N+](=O)[O-])CC2)c1C,9.32%
16,CCCCC(=O)Nc1nc(C)c(-c2csc(Nc3ccc(Cl)cc3)n2)s1,103%
17,Cc1cc2c(s1)c1cnn(Cc3cc(F)c(Cl)cc3Cl)c(=O)c1n2C,3.83%
18,COc1ccc(Cn2ccn(Cc3cccc(OC)c3)c(=O)c2=O)cc1,-44.5% (active)
19,O=C(NCc1ccc(Cl)cc1)c1ccc2c(c1)nnn2C1CCCC1,-8.94%
20,Cn1nc(C(F)(F)F)c2cc(NC(=O)OCC(C)(C)C)sc21,-42.5% (active)
21,CCOC(=O)c1ccc2[nH]c3c(c2c1)CCCC3NC=O (centres undefined),-2.15%
22,CCN(Cc1ccccc1)S(=O)(=O)c1cc(C(=O)O)ccc1OC,27.7%
23,Cc1ccc2c(c1)N(C(=O)CCC(=O)NCc1ccccc1F)CC(C)O2 (centres undefined),-22.7%

row,SMILES,"activity change, negative = inhibition"
1,COc1ccccc1CNC(=O)CCn1c(=O)c2ccccc2n(CC(=O)Nc2cccc(Cl)c2)c1=O,-3.25%
2,Cc1ccc(NC(=O)CSc2nc3c(c(=O)[nH]2)CN(Cc2ccc4c(c2)OCO4)CC3)cc1C,11.3%
3,Oc1ccc(-n2nnnc2SCc2c(F)cccc2Cl)cc1,-17.7%
4,COc1ccc(N2CCN(C(=O)CCSCc3ccccc3F)CC2)cc1,-20.6%
5,CC(C)Cn1c(-c2ccc(S(=O)(=O)N3CCOCC3)cc2)csc1=Nc1cc(Cl)ccc1Cl,-0.499%
6,CC(Sc1oc(-c2ccco2)nc1S(=O)(=O)c1ccc(Br)cc1)c1ccccc1 (centres undefined),6.94%
7,Cc1cccc(NS(=O)(=O)c2ccc(-c3cnc(C4CC4)o3)cc2)c1,-44.9% (active)
8,COc1ccc(CSc2nnnn2-c2ccc(O)cc2)cc1F,-36.7% (active)
9,Cc1cc2c(cc3c(SCc4nc(-c5ccccc5)oc4C)nnc(C)n32)o1,-21.6%
10,CCOC(=O)c1cc(-c2ccccc2)n(-c2cccc(C(=O)Nc3cc(OC)cc(OC)c3)c2)c1C,-24.9%
11,O=C(Nc1ccc(N2CCN(C(=O)c3cccs3)CC2)cc1)c1cccnc1Cl,2.63%
12,O=C(NCCCN1CCOCC1)c1cc(-c2ccc(Cl)cc2)on1,7.89%
13,COc1ccc(C(=O)OCC(=O)c2ccc(Cl)s2)c(OC)c1OC,-34.5% (active)
14,CSc1cccc(NC(=O)CN2C(=O)CCc3cc(S(=O)(=O)N4CCCCC4)ccc32)c1,-0.775%
15,COC(=O)c1ccc(NC(=O)Nc2ccc(C)cc2)cc1,-35.1% (active)
16,CC(C)c1ccc(OCC(=O)N(Cc2ccc(N(C)C)cc2)C2CCS(=O)(=O)C2)cc1 (centres undefined),12%
17,Cc1c(NC(=O)CCCOc2ccccc2)cccc1[N+](=O)[O-],0.202%
18,Cc1cc(NS(=O)(=O)c2ccc3oc(=O)c4ncn(C)c4c3c2)ccc1Br,-1.47%
19,CCc1nn(CC(=O)Nc2cc(C)cc(C)c2)c(=O)c2cc3sccc3n12,3.41%
20,NC(=O)C1CCN(C(=O)c2cccc(NC(=O)c3nsc4ccccc34)c2)CC1,7.53%
21,COC(=O)CC1=NN(c2ccccc2)C(=O)C1,-33.1% (active)
22,CCCCOc1ccc(NC(=O)c2cc3c(n(-c4ccc(Cl)cc4)c2=O)CCCC3=O)cc1,1.15%
23,CN(C)[C@@H]1C(=O)C(C(N)=O)=C(O)[C@@]2(O)C(=O)C3=C(O)c4c(O)ccc(Cl)c4[C@@H](O)[C@H]3C[C@@H]12,-42.8% (active)

row,SMILES,"activity change, negative = inhibition"
1,COc1ccc(N2CCN(Cc3nc4c(c(=O)[nH]c(=O)n4C)n3Cc3ccc(Cl)cc3)CC2)cc1,-1.05%
2,Cc1ccc(C)c(N2CCN(C(=O)Cc3c(C(=O)O)c(C)cn3C)CC2)c1,3.31%
3,CC(=O)c1ccc(N2CCN(C(=O)CCc3ccccc3)CC2)cc1,3.26%
4,CCOC(=O)CCC(=O)OCC(=O)NC(C)C1CC2CCC1C2 (centres undefined),-3.11%
5,O=C(NCCc1ccc(Cl)cc1)c1ccc2nc(CCc3ccccc3)oc2c1,-1.03%
6,CC(=O)Nc1ccc(S(=O)(=O)N2CCCC2C(=O)O)cc1 (centres undefined),2.28%
7,COc1cc(NC(=O)c2ccc(-c3csc(C)n3)cc2)c(OC)cc1Cl,-3.88%
8,Cc1cc(C)cc(OCC(=O)Nc2ccc(S(=O)(=O)Nc3ccccn3)cc2)c1,-0.845%
9,COC(=O)C1=C(C(=O)OC)[C@@H]2N(C)c3ccccc3[C@@]23C[C@@H](C(=O)OC)N(C(C)=O)C3=N1,-45.5% (active)
10,CCc1ccccc1NC(=O)c1ccc(F)c(S(=O)(=O)NC2CCCCCC2)c1,-16.4%
11,Cc1ccc(C)c(S(=O)(=O)N2CCN(C(=O)Nc3ccccc3)CC2)c1,-15%
12,Cc1cccc(NC(=O)CSc2nc3c([nH]c4ccccc43)c(=O)n2-c2cc(C)cc(C)c2)c1,23.9%
13,CCOC(=O)CN(C)Cc1c[nH]c2ccccc12,0.896%
14,CCn1cc2nc(SCc3cccc(F)c3)n(CCc3ccccc3)c(=O)c2n1,11.7%
15,O=C(Nc1cccc(Cl)c1)Nc1ccccc1NS(=O)(=O)c1cccs1,-42.1% (active)
16,COc1ccc(CNC(=O)c2cc3c(-c4ccccc4F)nn(C)c3s2)c(OC)c1,8.78%
17,COc1ccccc1NC(=O)c1cc(C2CC2)nc2c1c(C)nn2-c1ccc(C)cc1,3.81%
18,CN(C)CCCn1c(SCc2ccc(Cl)cc2)nnc1-c1ccncc1,10.2%
19,Cc1ccc(CSc2nc3cccnc3n2Cc2ccc(C(=O)NC3CC3)cc2)cc1,-0.852%
20,O=C1OC(OC(=O)c2ccccc2Br)C(N2CCOCC2)=C1Cl (centres undefined),6.42%
21,O=C1CSC2(C(=O)N(Cc3ccccc3)c3ccccc32)N1c1cccc(F)c1 (centres undefined),-4.64%
22,Cc1ccc2c(cnn2C(=O)CCC(=O)NC2CCCC2)c1,-47.2% (active)
23,CCc1ccc(C(=O)CC2(O)C(=O)N(CCc3ccccc3)c3ccc(Br)cc32)cc1 (centres undefined),6.36%

row,SMILES,"activity change, negative = inhibition"
1,CC1=NNC(=O)C1CCC(=O)N/N=C\c1ccc(Cl)c(Cl)c1 (centres undefined),6.69%
2,Cc1cccc(-n2c(SCC(N)=O)nc3c(oc4ccccc43)c2=O)c1,-16.4%
3,COCCNC(=O)c1onc(CSc2cccc(C)c2)c1C(=O)O,2.03%
4,CCOC(=O)CC1COCCN1C(=O)c1cc(COc2ccc(F)c(F)c2)on1 (centres undefined),-41% (active)
5,O=C(/C=C/c1ccccc1)Nc1cc(-c2nc3cc(Cl)ccc3o2)ccc1Cl,-9.92%
6,COc1ccc(/C(N)=N/OC(=O)Cc2ccccc2)cc1,3.45%
7,COc1ccc(CNC(=O)c2cc3c(s2)-c2ccccc2OC3)cc1,-24.1%
8,O=C(CSc1nc2ccccc2c(=O)n1CCCO)NC1CC1,8.77%
9,COC(=O)COc1cccc2c(=O)n(CC(=O)NCCc3ccc(OC)c(OC)c3)ccc12,19.9%
10,COc1ccc(-n2nc(C(=O)NCCc3ccc(Cl)cc3)c3c4ccccc4n(C)c3c2=O)cc1Cl,-3.18%
11,CCOc1ccc(CNCCSc2nnnn2C)cc1,-2.56%
12,Cn1c(CN2CCOCC2)nc2cc(NC(=O)c3ccc(Cl)cc3)ccc21,-2.81%
13,O=C(Cc1ccc(-n2c(=O)[nH]c3ccccc3c2=O)cc1)N1CCN(c2cccc(Cl)c2)CC1,-8.8%
14,CCOC(=O)c1c(C)[nH]c(C)c1S(=O)(=O)N1CCCC(C(=O)NCc2ccccc2Cl)C1 (centres undefined),-3.63%
15,O=C(c1ccc2c(c1)N(Cc1ccccc1)C(=O)c1ccccc1S2(=O)=O)N1CCC(Cc2ccccc2)CC1,-25.2%
16,O=C(NCCCN1CCN(c2cccc(Cl)c2)CC1)c1nnc(Cc2ccc(F)cc2Cl)o1,-33.5% (active)
17,O=S(=O)(c1ccc2c(c1)OCCO2)N1CCN(S(=O)(=O)c2cc(F)ccc2F)CC1,-3.7%
18,COc1ccc(S(=O)(=O)n2nc(C)c(S(=O)(=O)N3CCCCCC3)c2C)cc1,5.83%
19,Cc1ccc(S(=O)(=O)NCc2nc3ccccc3c(=O)n2N)cc1,-32.4% (active)
20,N#Cc1cccc(NC(=O)CN2CCCCCC2)c1,-7.3%
